# Shown are actives, neighbours in structure and some others; about 1.7% of the full set was active somewhere.
# PTHR1 ag: qHTS for PTHR1 Agonists: Primary Screen; HEK293 GP2 PTHR1 cells, GloSensor cAMP luminescence, 1 h; hit rate 0.075% among 410,000; Potency, µM (titrated, usually from 115 µM), for the others: top-dose activation, hits mostly activators; note: nearly all actives have a fitted effect of over 55% in size
#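 HEK-293-derived GP2 cells expressing PTHR1 and a GloSensor cAMP reporter, 3,000/well, plated overnight, given luciferin plus IBMX (each 0.5 mM as added) for 1 h at 37 °C, then compound for 1 h at 37 °C. Luminescence was read after 15 min at room temperature.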
# GLP-1R inv ag: qHTS of GLP-1 Receptor Inverse Agonists (Inhibition Mode); HEK293 GLP-1R CRE-luciferase, luminescence, 24 h; GLP-1R form is constitutively active; Glucagon-like peptide 1 receptor (Homo sapiens), P43220; AID 624417, 2012; hit rate 1.6% among 410,000; Potency, µM (top dose mostly 38.3 µM), for inactives: top-dose activity change, negative = inhibition, most hits filed as inhibitors; note: % is set by controls: 0 for no effect and ±100 for the full control effect; nearly all actives have a fitted effect of over 55% in size
# Target sequence (P43220 whole entry, looked up): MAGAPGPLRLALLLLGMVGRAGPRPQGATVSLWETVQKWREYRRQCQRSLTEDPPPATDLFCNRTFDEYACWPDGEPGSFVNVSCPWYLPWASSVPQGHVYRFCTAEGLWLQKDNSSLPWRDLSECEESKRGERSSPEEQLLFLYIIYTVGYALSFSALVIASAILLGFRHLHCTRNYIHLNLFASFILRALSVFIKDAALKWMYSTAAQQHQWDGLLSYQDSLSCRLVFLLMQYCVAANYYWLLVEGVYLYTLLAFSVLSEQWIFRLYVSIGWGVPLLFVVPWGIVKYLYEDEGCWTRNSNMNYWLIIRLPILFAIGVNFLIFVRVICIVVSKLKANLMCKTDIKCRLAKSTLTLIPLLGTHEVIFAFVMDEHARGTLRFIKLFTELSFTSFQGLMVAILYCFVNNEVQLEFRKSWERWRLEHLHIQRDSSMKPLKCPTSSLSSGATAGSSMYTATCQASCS
#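 qHTS in 1536-well format: reporter HEK293 cells expressing constitutive GLP-1R activity in DMEM + 10% Nu serum, 24 hr with compounds at 37 deg C, luminescence read after 12 min with detection reagent.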
# GLP1R cytotox: qHTS of GLP-1 Receptor Inverse Agonists: Cytotox Screen; Potency, µM (series often up to 38.3 µM), for the others: at the highest dose activity change, negative = inhibition, actives largely listed as inhibitors; hit rate 0.13% among 410,000; HEK293 cAMP-luciferase reporter cells, luminescence, 24 h;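 note: loss of luciferase light is scored as toxicity; % is set by controls: 0 for no effect and ±100 for the full control effect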
#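 Cells in DMEM/10% Nu serum/1% pen-strep, 1536-well format. Pre-incubated 12 h, dosed with 23 nL compound, incubated a further 24 h. Luciferase detection, 12 min at room temp, luminescence.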
# GLP-1R agonist: qHTS of GLP-1 Receptor Agonists; Glucagon-like peptide 1 receptor (Homo sapiens), P43220; HEK293 GLP-1R CRE-luciferase, luminescence, 4-6 h; cells express a hypersensitive GLP-1R form; Potency, µM (highest dose often 45.6 µM), for inactives: at the highest dose activation, most hits filed as activators; hit rate 0.007% among 380,000; AID 624172, 2012; note: % of control where 0% means no effect
# * hit, by the source's call; i = inactive; ? = inconclusive; · = not tested or not shown; [ ] = remark or other dose. Calls come from the whole dose curve; as a rule, active = well fitted curve in the direction sought with a large enough effect; inconclusive = small, poorly fitted or top-dose-only effect, or another doubt; inactive = no such curve, though single readings can be large; an effect the other way counts as inactive or inconclusive. Potency is the fitted concentration of half-maximal effect.
SMILES,PTHR1 ag,GLP-1R inv ag,GLP1R cytotox,GLP-1R agonist
Fc1ccc(C(NCCc2ccc(Cl)cc2)c2nnc(-c3ccccc3)o2)c(Cl)c1 (stereo unspecified),-45.3%,10µM*,1.1%,·
COc1ccc(-c2noc(CSc3nc4ccccc4c(=O)n3-c3ccccc3)n2)cc1OC,-5.9%[57.5 µM],5.0%,-3.8%,1.0%
Cc1cc(C)c2c(n1)SCCN2C(=O)Nc1ccc(C(=O)Nc2cc(Cl)ccc2C)cc1,-19.2%,5.2%,-4.2%,·
N#Cc1cn(Cc2ccccc2)c2ccccc12,-12.8%,11.2µM*,11.1%,6.0%
Cc1ccc2c(CN(Cc3ccccc3)Cc3ccccc3)cc(=O)oc2c1,i,?,3.4%,-0.1%
CCc1ccccc1N(CC)C(=O)C1CCN(c2ncnc3c2nc2n3CCCCC2)CC1,-51.4%,8.91µM*,-26.7%,-1.7%
Cc1ccc(NS(=O)(=O)c2ccc(NC(=O)C(C)Sc3ccc(Cl)cc3)cc2)c(C)c1 (stereo unspecified),-16.4%,10µM*,12.3%,1.8%
COCc1nc2cccnc2n1C1CCN(S(=O)(=O)N(C)C)CC1,-12.7%,6.1%,3.2%,·
COc1cccc(-c2cn3nc4c(nc3n2)CCCC4)c1,-14.1%[57.5 µM],2.51µM*,294.9%,-33.7%
Cc1ccc(Nc2nc(N)nc(CCl)n2)cc1,-16.3%,?,-5.5%,17.0%
CC1c2ccccc2SC(CCCN(C)C)c2ccccc21 (stereo unspecified),i,11.2µM*,-28.8%,19.2%
Cc1ccc(N2CC(c3nnc(Cc4ccc(F)cc4Cl)o3)CC2=O)cc1 (stereo unspecified),-0.2%,-8.6%,0.3%,·
S=C(Nc1ccccc1)N1CCCCCC1,-3.7%[57.5 µM],-2.6%,-10.2%,-11.1%
COc1ccc(NC(C)C(=O)Nc2ccc(C(C)(C)C)cc2)cc1Cl (stereo unspecified),-5.1%[57.5 µM],4.47µM*,-21.2%,10.5%
CC(C)(C)OC(=O)N(CCc1ccccc1)Cc1cccc(OCc2cccc(NC(=O)c3ccccc3)c2)c1,-20.5%,10µM*,0.7%,-2.6%
COc1cccc(C2=Cc3ccc(F)cc3C(CC(C)=O)N2c2ccc(C#CC3(O)CCCCC3)cc2)c1 (stereo unspecified),-18.8%,5.01µM*,4.7%,0.5%
COc1ccc(CN(C)C(=O)CNC(=O)Cc2cccc3ccccc23)c(OC)c1OC,-0.1%,6.9%,-0.5%,27.3%
Cc1ccc2nc(N(Cc3cccnc3)C(=O)C3CCCCC3)sc2c1,-39.4%,8.9%,5.0%,·
CC(C)COc1ccc(C(=O)Nc2sc3c(c2C(=O)O)CC(C)(C)OC3)cc1,-32.4%,11.2µM*,-23.4%,0.7%
CCc1cccc(NC(=O)C2CCCN(c3ncnc4c3nc3n4CCCCC3)C2)c1 (stereo unspecified),-20.9%,6.31µM*,-10.4%,7.5%
Cc1cc(N2CCCCC2)nc2ccc(NC(=O)c3cccc(Cl)c3)cc12,-48.2%,?,-29.3%,·
Cc1ccnc(NS(=O)(=O)c2ccc(NC(=O)c3cc(=O)c4ccc(C)c(C)c4o3)cc2)n1,i,6.8%,20.0%,·
Cc1cccc(OC2CCN(Cc3nc(CC4CC4)no3)CC2)c1,i,12.6µM*,17.5%,7.7%
COc1cc(NC(=O)C2CCN(S(=O)(=O)c3c(C)noc3/C=C/c3cccs3)CC2)cc(OC)c1,-8.5%,?,2.3%,·
COc1ccccc1CNC(=O)c1ccc(CSc2nc3ccncc3n2Cc2ccccc2C)cc1,i,?,17.9%,·
CC(=O)c1ccc(OCc2cc(C(=O)N(C)CCOc3ccc(C)cc3)no2)cc1,-35.4%,10µM*,-7.4%,17.0%
Oc1c(Cl)cc(Oc2cc(Cl)c(O)c(CN3CCOCC3)c2)cc1CN1CCOCC1,-9.2%,11.2µM*,3.8%,13.6%
CC1(C)CC2CC(C)(CN2S(=O)(=O)c2ccc(C(=O)Nc3ccc(Cl)c(S(=O)(=O)N4CCOCC4)c3)cc2)C1 (stereo unspecified),-29.7%,3.55µM*,-11.8%,-16.6%
Clc1ccc(OCCCN2CCc3ccccc3C2)c(Br)c1,-53.8%,?,1.2%,-6.5%
O=C(C1CCCN(S(=O)(=O)c2ccc(Br)s2)C1)N1CCN(c2ccc(F)cc2)CC1 (stereo unspecified),-23.3%,11.3%,0.9%,·
